Shown is part of a subset that was picked to be rich in hits.
SARS PLpro yeast: inhibitors of SARS-CoV papain-like protease in yeast; S. cerevisiae expressing SARS-CoV PLpro, growth rescue; Potency, µM (highest dose often 32.9 µM), usual class: activators; 330,000 compounds, 0.19% hits; calls by dose curve; further: nearly all actives have a fitted effect of over 55% in size
Tb PYK inh: T. brucei pyruvate kinase inhibition. Potency, µM (top dose mostly 76.8 µM), hits mostly inhibitors. 410,000 compounds, 0.12% hits. TbPYK enzyme, Kinase-Glo Plus ATP luminescence, 45 min; further: nearly all actives have a fitted effect of over 50% in size
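Assay buffer: 50 mM TEA pH 7.2, 100 mM KCl, 10 mM MgCl2, 0.05% BSA, 0.01% Tween-20. Pyruvate kinase from T. brucei plus substrate met compound, then ADP (130 uM final). Luminescence was read post 45 min RT.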
LmPK inh: blocks Leishmania mexicana pyruvate kinase activity | Q27686 | purified LmPK, Kinase-Glo ATP luminescence, 1 h | Potency, µM (doses to about 57.5 µM), actives largely listed as inhibitors | 290,000 compounds, 0.37% hits
Target sequence (Q27686 whole entry, looked up): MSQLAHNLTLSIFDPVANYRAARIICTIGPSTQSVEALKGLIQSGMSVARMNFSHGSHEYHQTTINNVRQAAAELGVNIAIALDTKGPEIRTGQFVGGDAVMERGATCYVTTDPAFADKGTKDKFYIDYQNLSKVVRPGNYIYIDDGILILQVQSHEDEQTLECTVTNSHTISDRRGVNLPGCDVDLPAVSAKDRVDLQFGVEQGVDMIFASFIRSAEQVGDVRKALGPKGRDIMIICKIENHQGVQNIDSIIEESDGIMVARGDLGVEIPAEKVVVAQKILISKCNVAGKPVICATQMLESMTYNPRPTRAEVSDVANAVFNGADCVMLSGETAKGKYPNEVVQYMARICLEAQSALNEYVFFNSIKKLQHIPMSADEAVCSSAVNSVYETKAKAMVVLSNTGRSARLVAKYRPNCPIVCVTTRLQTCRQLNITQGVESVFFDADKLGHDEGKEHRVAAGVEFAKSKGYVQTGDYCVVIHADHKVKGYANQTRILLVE
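Kinase-Glo luminescence read after 1 h RT reaction of 0.1 nM LmPK with 0.5 mM PEP and 0.1 mM ADP. Activity scaled between uninhibited and enzyme-free controls.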
NS1 inh: blocks influenza NS1 protein function; 270,000 compounds, 0.4% hits; Potency, µM (doses to about 46.1 µM); calls by dose curve; further: actives are rising curves; nearly all actives have a fitted effect of over 50% in size
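OD600 was taken as the measure of yeast growth restored by compound in an NS1-expressing S. cerevisiae strain. Cells had been washed out of glucose medium and diluted 1:100 into galactose -URA medium, pH 6.0.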
Shiga inhibitor: inhibitors of Shiga toxin in Vero cells; Vero cells, Shiga toxin protein synthesis inhibition reporter; inhibition, % at 38.7 µM; 290,000 compounds, 9.2% hits; AID 2315; in the data active means inhibition mostly above about 28%, no sharp cut-off; inactive means mostly below about 43%
CHX counter: counter-screen for Shiga toxin inhibitors: cycloheximide protein synthesis inhibition | cell reporter, cycloheximide protein synthesis inhibition counterscreen | max response, % | 300,000 compounds, 12% hits; in the data active means max response mostly above about 13%, no sharp cut-off; inactive means mostly below about 14%; further: read at 38.3 µM for the half of the compounds with a filed dose
A number is an active result; - = inactive; ? = inconclusive; . = no result given. Unless noted, the call rests on the fitted dose curve; in most records, active means well fitted curve in the direction sought with a large enough effect; inconclusive means small, poorly fitted or top-dose-only effect, or another doubt; inactive means no such curve, though single readings can be large; an effect the other way counts as inactive or inconclusive.

SMILES	SARS PLpro yeast	Tb PYK inh	LmPK inh	NS1 inh	Shiga inhibitor	CHX counter
Cc1ccc(/C=N/Nc2ccc(Cl)c(C(=O)O)c2)s1	-	-	-	-	150	104
COc1ccc(C2c3[nH]c4ccccc4c3CCN2C(=O)Cc2nonc2C)c(F)c1 (centres undefined)	-	-	-	-	109	37
N#Cc1ccc(-c2csc(NC(=O)C3CC3)n2)cc1	-	-	-	-	-	-
Oc1ccccc1-c1cc(-c2ccc(F)cc2)n[nH]1	-	-	-	-	.	30
O=S(=O)(Nc1ccc(NS(=O)(=O)c2ccccc2)c2ccccc12)c1ccccc1	.	-	.	.	.	.
CCc1c(C(=O)NNC(=S)NCCc2ccccc2)csc1C	-	-	-	-	-	11.8
O=C(O)CCCC(=O)Nc1nc(-c2ccccc2)cs1	-	-	-	-	-	-
CCCc1ccc2oc(C(=O)NCCc3cnn(C)c3)c(C)c2c1	-	-	-	-	104.2	34.0
COCCNc1nc(NCCOc2ccccc2)c2sc(-c3ccccc3)cc2n1	.	-	.	.	.	.
CCCCOC(=O)Nc1cccc(Cl)c1C	-	-	-	-	87	22
COC(=O)c1sc(NC(=O)c2ccco2)nc1C	-	-	-	-	-	-
Cc1ccc2nc(-c3ccc(SCC(=O)Nc4nnc(C)s4)nc3)[nH]c2c1	-	-	-	-	51	69
CC(C)(C)C(=O)Cn1nnc(-c2ccc(C(F)(F)F)cc2)n1	-	-	-	-	-	-
COCC(=O)N1CCC(Oc2ccc(C(=O)N(C)C3CCCCC3)cc2)CC1	-	-	-	-	-	-
C/C(=N\NC(=O)c1ccccc1[N+](=O)[O-])c1c(O)cc(C)oc1=O	-	-	-	-	-	-
O=C(Nc1ccc2c(c1)OCO2)c1ccc(NC2CC2)c([N+](=O)[O-])c1	-	-	-	-	102.4	26.3
CCOC(=O)C(=O)CC(=O)c1ccc2c(c1)OCCO2	-	-	-	-	-	29.6
COc1ccc(C(=O)O/N=C(\N)c2ccccc2)cc1	-	?	?	-	-	-
NC(=O)C1CC(=O)N(c2ccc(OCc3c(F)cccc3Cl)cc2)C1 (centres undefined)	-	-	-	-	-	-
COCCNc1oc(/C=C/c2ccccc2)nc1C#N	-	-	-	-	112.5	56.0
O=C(CSc1ccccn1)Nc1ccc2ccccc2c1	-	.	-	-	77	53
CC(C)(C)n1nnnc1C(c1ccc(F)cc1)N(Cc1ccc(F)cc1)Cc1ccco1 (centres undefined)	-	-	-	-	-	16
O=C1CN(CC(=O)N2CCOCC2)c2ccccc2O1	-	.	-	.	98.1	34.1
COCC(=O)N1CCC(Oc2ccc(C(=O)NC(C)c3nccs3)cc2)CC1 (centres undefined)	-	-	-	-	-	-
Cc1nc(C(F)(F)F)ccc1C(=O)N1CCC(C)(C(=O)NS(=O)(=O)C2CC2)C1 (centres undefined)	.	-	.	.	.	.
SMILES	SARS PLpro yeast	Tb PYK inh	LmPK inh	NS1 inh	Shiga inhibitor	CHX counter
COc1cccc(CNC(=O)Cc2ccc(OC)c(S(=O)(=O)N3CCOCC3)c2)c1	-	-	.	.	.	.
CCOC(=O)c1ccc(NC(=O)N2CCCCC2)cc1	-	-	-	-	78.5	41.4
CCN(CC(=O)Nc1c(F)cccc1F)C(=O)c1ccc(OC)c(S(=O)(=O)NC2CCCC2)c1	.	-	.	.	.	.
COc1ccc(OCCCn2cc(/C=C3/C(=N)N4C=C(C)SC4=NC3=O)c3ccccc32)cc1	-	-	-	-	36	35
CCn1ncc(Br)c1C(=O)Nc1ccc(OC(F)(F)F)cc1	-	-	-	-	-	-
Cc1ccc(-c2cnn(-c3cccc([N+](=O)[O-])c3)c2N)cc1	-	-	-	-	103	46
COc1cccc(C(=O)Nc2cccc(OCC(=O)c3ccccc3)c2)c1	-	-	-	-	-	21
CCC(C)(C)NC(=O)c1ccc2c(c1)OCCO2	-	-	-	.	-	16.0
Cc1cc(NC(=O)CSc2ccccn2)cc(NC(=O)CSc2ccccn2)c1	-	-	-	-	-	-
COc1ccc2[nH]c(C(=O)O)c(CCC(=O)O)c2c1	-	-	-	-	-	-
COc1cc(OC)cc(C(=O)Nc2ccc(N(C)C)c3ccccc23)c1	-	-	-	-	-	-
CC(=O)Nc1ccc2c(c1)n(C)c(=O)n2C	?	-	-	-	-	-
CC(C)Cc1cc(C(=O)Nc2cccnc2)no1	-	-	-	-	111.2	35.4

Screening data: PubChem BioAssay, National Center for Advancing Translational Sciences (NCATS)
